Assay results reported in article PMC4081100, “A DNA-binding-site landscape and regulatory network analysis for NAC transcription factors in Arabidopsis thaliana”.

Each sequence was assayed against T1, GST-ANAC092(1-285) full length (Arabidopsis thaliana, UniProt Q9FKA0 1-285) (assay: universal protein binding microarray (PBM); transcription factors of Arabidopsis thaliana; high values mean tight binding). Conditions: protein: recombinant; tags: GST; chain copies: 2; dsDNA, one strand shown.
T1 sequence: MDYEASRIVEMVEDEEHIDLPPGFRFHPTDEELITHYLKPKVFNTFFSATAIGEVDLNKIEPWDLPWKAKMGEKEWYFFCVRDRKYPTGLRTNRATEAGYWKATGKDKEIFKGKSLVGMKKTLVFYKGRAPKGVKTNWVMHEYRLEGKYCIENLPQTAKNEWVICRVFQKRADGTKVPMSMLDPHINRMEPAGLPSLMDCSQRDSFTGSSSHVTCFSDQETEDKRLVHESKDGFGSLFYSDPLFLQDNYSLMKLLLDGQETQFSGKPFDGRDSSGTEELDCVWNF
Method in brief: (§1)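 Binding is expressed as the normalised enrichment score (E-score). Proteins carrying a GST tag, whether NAC-domain, full-length or DNA-binding-domain forms, were induced in cells, and zinc acetate was added for zinc-finger proteins. After purification on glutathione–Sepharose 4B and quantification by A280 or anti-GST western blot, each was applied in duplicate at 200 to 500 nM final to custom all-10-mer Agilent 4 × 180K arrays made double-stranded by primer extension. Gapped and ungapped 8-mers were scored.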
In the case of ATTGGTCA, the binding signal is reported as 0.105 E-score. For TGGTCAAA, the binding signal was 0.0538 E-score. ACACGGTA showed a binding signal of 0.443 E-score. With GTTGACAA the binding signal was 0.055 E-score. Sequence CCACGGAA has a binding signal of 0.244 E-score. In the case of GCACGGTA, the binding signal is reported as 0.408 E-score. Work on GTCAATCA yielded a binding signal of 0.169 E-score. CTAGTCAA gave a binding signal of 0.0883 E-score. With TTCGTCAA the binding signal was 0.0695 E-score. ACACGGCT was tested, and the binding signal was 0.335 E-score. With TACAGTCA the binding signal was 0.131 E-score. CACGGCTC gave a binding signal of 0.18 E-score. In the case of ATAGTCAA, the binding signal is reported as 0.12 E-score. Sequence AGTCAATC has a binding signal of 0.0868 E-score. ATTGACTA was tested, and the binding signal was 0.153 E-score. Work on AATAGTCA yielded a binding signal of 0.113 E-score.

The sequences below were run against T2, GST-NAP(1-166) (Arabidopsis thaliana, UniProt O49255 1-166) in the same assay as above. Conditions: protein: recombinant; tags: GST; chain copies: 2; dsDNA, one strand shown.
T2 sequence: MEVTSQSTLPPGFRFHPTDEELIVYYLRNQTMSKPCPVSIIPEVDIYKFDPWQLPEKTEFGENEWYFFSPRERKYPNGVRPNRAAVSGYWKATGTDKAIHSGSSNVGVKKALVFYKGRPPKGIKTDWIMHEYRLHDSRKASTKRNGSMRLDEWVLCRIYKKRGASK
Method in brief: as §1
In the case of ACACGGTA, the binding signal is reported as 0.234 E-score. GTTGACAA showed a binding signal of 0.116 E-score. For CCACGGAA, the binding signal was 0.149 E-score. GTTGGTCA showed a binding signal of 0.117 E-score. GCACGGTA showed a binding signal of 0.102 E-score. With CTATTGAC the binding signal was 0.0658 E-score. Work on AGAGGGAA yielded a binding signal of 0.111 E-score. AAAGTCGT showed a binding signal of 0.132 E-score. ACACGGCT gave a binding signal of 0.194 E-score. CACGGCTC gave a binding signal of 0.3 E-score. ATAGTCAA gave a binding signal of 0.0851 E-score. For GTCAAATA, the binding signal was 0.0873 E-score. In the case of ATATTGAC, the binding signal is reported as 0.178 E-score. For AATGTCAA, the binding signal was 0.13 E-score. GGATTGAC showed a binding signal of 0.0556 E-score. AGTCAATC showed a binding signal of 0.0978 E-score. For ATTGACTA, the binding signal was 0.0723 E-score.

The sequences below were run against T3, GST-NST2(1-184) (Arabidopsis thaliana, UniProt Q9M274 1-184) in the same assay as above. Conditions: protein: recombinant; tags: GST; chain copies: 2; dsDNA, one strand shown.
T3 sequence: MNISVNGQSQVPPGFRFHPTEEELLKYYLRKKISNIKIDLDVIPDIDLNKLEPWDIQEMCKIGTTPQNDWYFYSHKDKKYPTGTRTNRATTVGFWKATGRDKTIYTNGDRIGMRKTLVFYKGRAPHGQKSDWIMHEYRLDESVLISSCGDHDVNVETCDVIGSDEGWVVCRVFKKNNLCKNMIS
Method in brief: as §1
Sequence CAAGACCA has a binding signal of 0.0893 E-score. ACACGGTA showed a binding signal of 0.202 E-score. CCACGGAA showed a binding signal of 0.123 E-score. Work on ATGGTCAA yielded a binding signal of 0.0826 E-score. With GTCAATCA the binding signal was 0.0647 E-score. With AGAGTCAA the binding signal was 0.0818 E-score. With CTTGACCA the binding signal was 0.1 E-score. TTCGTCAA showed a binding signal of 0.0662 E-score. With AAAGTCGT the binding signal was 0.13 E-score. ATAGTCAA showed a binding signal of 0.146 E-score. In the case of AATGTCAA, the binding signal is reported as 0.0715 E-score. GGATTGAC was tested, and the binding signal was 0.12 E-score. TGACTAAA showed a binding signal of 0.111 E-score. AGTCAATC showed a binding signal of 0.0674 E-score. In the case of ATTGACTA, the binding signal is reported as 0.182 E-score. AATAGTCA showed a binding signal of 0.0657 E-score.

These sequences were tested against T4, GST-NTL8 NAC domain (Arabidopsis thaliana, UniProt Q9XIN7 14-156) in the same assay as above. Conditions: protein: recombinant; tags: GST; chain copies: 2; dsDNA, one strand shown.
T4 sequence: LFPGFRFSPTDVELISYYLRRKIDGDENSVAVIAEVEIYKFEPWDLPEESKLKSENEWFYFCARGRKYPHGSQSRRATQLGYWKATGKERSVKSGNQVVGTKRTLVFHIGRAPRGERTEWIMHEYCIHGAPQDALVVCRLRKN
Method in brief: as §1
Sequence AAGTCTTC has a binding signal of 0.0771 E-score. CCACGGAA gave a binding signal of 0.107 E-score. GTCAATCA gave a binding signal of 0.0888 E-score. Sequence AGAGGGAA has a binding signal of 0.447 E-score. In the case of CTAGTCAA, the binding signal is reported as 0.0822 E-score. TACAGTCA gave a binding signal of 0.0899 E-score. For AGTCAATC, the binding signal was 0.122 E-score.

These sequences were tested against T5, GST-VND3 NAC domain (Arabidopsis thaliana, UniProt Q9FH59 12-162) in the same assay as above. Conditions: protein: recombinant; tags: GST; chain copies: 2; dsDNA, one strand shown.
T5 sequence: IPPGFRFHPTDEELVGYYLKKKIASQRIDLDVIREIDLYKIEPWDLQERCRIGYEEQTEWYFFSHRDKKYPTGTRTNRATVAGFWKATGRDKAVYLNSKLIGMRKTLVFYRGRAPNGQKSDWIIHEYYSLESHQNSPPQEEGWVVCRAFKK
Method in brief: as §1
For AGTCAACT, the binding signal was 0.0667 E-score. Sequence TATGACCA has a binding signal of 0.117 E-score. CAAGACCA gave a binding signal of 0.0681 E-score. AGGTCAAA was tested, and the binding signal was 0.062 E-score. ATTGGTCA showed a binding signal of 0.0748 E-score. In the case of AAGTCTTC, the binding signal is reported as 0.123 E-score. With AGTCGTGC the binding signal was 0.324 E-score. Sequence TGGTCAAA has a binding signal of 0.118 E-score. Work on ACACGGTA yielded a binding signal of 0.227 E-score. With GTTGACAA the binding signal was 0.0521 E-score. For CCACGGAA, the binding signal was 0.343 E-score. Sequence ATGGTCAA has a binding signal of 0.138 E-score. GTTGGTCA gave a binding signal of 0.0931 E-score. With AATGGTCA the binding signal was 0.0734 E-score. Work on GCACGGTA yielded a binding signal of 0.124 E-score. CTATTGAC was tested, and the binding signal was 0.06 E-score. GTCAATCA gave a binding signal of 0.132 E-score. AGAGGGAA showed a binding signal of 0.0709 E-score. In the case of AGAGTCAA, the binding signal is reported as 0.0953 E-score. Sequence CTTGACCA has a binding signal of 0.119 E-score. Work on TCTGGTCA yielded a binding signal of 0.059 E-score. Sequence GTGGTCAA has a binding signal of 0.0872 E-score. In the case of CTAGTCAA, the binding signal is reported as 0.166 E-score. For TTCGTCAA, the binding signal was 0.0782 E-score. AAAGTCGT was tested, and the binding signal was 0.145 E-score. ACACGGCT showed a binding signal of 0.348 E-score. TACAGTCA gave a binding signal of 0.167 E-score. CACGGCTC was tested, and the binding signal was 0.337 E-score. CATGGTCA gave a binding signal of 0.0588 E-score. CTTGACTC was tested, and the binding signal was 0.0677 E-score. ATAGTCAA gave a binding signal of 0.211 E-score. In the case of GTCAAATA, the binding signal is reported as 0.0795 E-score. ATATTGAC showed a binding signal of 0.169 E-score. AATGTCAA showed a binding signal of 0.104 E-score. GGATTGAC showed a binding signal of 0.094 E-score. Sequence TGACTAAA has a binding signal of 0.0682 E-score. Sequence AGTCAATC has a binding signal of 0.0908 E-score. Sequence ATTGACTA has a binding signal of 0.228 E-score. With AATAGTCA the binding signal was 0.178 E-score.
